Active and inactive are the calls of the source. The calls were made as follows: active = hit-call score of the fitted dose curve at least 0.9, where 1 is the maximum; inactive = score below 0.9.
test: ATG_M_06_CIS: Attagene CIS-FACTORIAL HepG2 Assay for M06 Transcription Factor (Internal Marker) (AID 2282950); settings: HepG2 Attagene CIS-FACTORIAL M06 internal marker reporter; actives raise or lower the signal
Description: ATG_CIS is a cell-based, multiplexed-readout assay that uses HepG2, a human liver cell line, with measurements taken at 24 hours after chemical dosing in a 24-well plate.ATG_M_06_CIS is one of 52 assay component(s) measured or calculated from the ATG_CIS assay. It is designed to make measurements of mRNA induction, a form of inducible reporter, as detected with fluorescence intensity signals by Reverse transcription polymerase chain reaction (RT-PCR) and Capillary electrophoresis technology.Data from the assay component ATG_M_06_CIS was analyzed into 1 assay endpoint. This assay endpoint, ATG_M_06_CIS, was analyzed with bidirectional fitting relative to DMSO as the negative control and baseline of activity. Using a type of inducible reporter, measures of mRNA for gain or loss-of-signal activity can be used to understand the background control at the transcription factor-level as they relate to the gene . Furthermore, this assay endpoint can be referred to as a secondary readout, because this assay has produced multiple assay endpoints where this one serves a background control function. To generalize the intended target to other relatable targets, this assay endpoint is annotated to the background measurement intended target family, where the subfamily is internal marker.
Human liver HepG2 cells are transiently transfected with multiple reporter transcription units (MRTUs) in 6-well plates using FuGene 6 reagent (Roche; 3 ml FuGene/1 mg DNA). The MRTU constructs are regulated by a cis-regulating element (promoter). […] A major difference between the CIS and TRANS system is that in CIS activities of endogenous TFs are measured, whereas the TRANS assay evaluates changes in activities of exogenous, chimeric NR-Gal4 proteins. […] At the end of 24 hour incubation, total RNA was isolated using TriZol reagent (Invitrogen). The isolated RNA is then reverse-transcribed using oligo(dT) primer and Mo-MLV reverse transcriptase (Invitrogen) with DNAse I (Ambion) treatment for 30 min. The one-tenth of the produced cDNA was amplified by PCR using Taq DNA polymerase (Invitrogen) and two reporter sequence-specific primers. The PCR products were fluorescently labeled by primer extension with 6-arboxyfluorescein (6-FAM) 5'-labeled reporter sequence-specific primer (2 min at 95 C, 20 s at 68 C and 10 min at 72 C) and these products were digested with 5U of HpaI (New England Biolabs) for 2h at 37 C. The fragments were purified using Qiaquick PCR columns (Qiagen), analyzed on an ABI 3130xL genetic analyzer (Applied Biosystems) with peak positions identified by using a set of X-rhodamine (ROX)-labeled MapMarker1000 molecular weight standards (BioVentures). The raw capillary electrophoresis data was processed using Attagraph software (Attagene).

| SMILES | outcome |
| --- | --- |
| C[N+]1(C)CCCCC1 | inactive |
| FC(F)C(F)(F)OCC(Cn1cncn1)c1ccc(Cl)cc1Cl (stereo not given) | inactive |
| CC(=NC#N)N(C)Cc1ccc(Cl)nc1 | inactive |
| CN(C)C(=O)Nc1cccc(C(F)(F)F)c1 | inactive |
| CN1COCN(Cc2cnc(Cl)s2)C1=N[N+](=O)[O-] | inactive |
| CCNc1nc(Cl)nc(NC(C)(C)C#N)n1 | inactive |
| CC(COc1ccc(Oc2ccccc2)cc1)Oc1ccccn1 (stereo not given) | inactive |
| CCC(=O)Nc1ccc(Cl)c(Cl)c1 | inactive |
| CCCOc1nn(C(=O)NS(=O)(=O)c2ccccc2C(=O)OC)c(=O)n1C | inactive |
| Nc1c(Cl)cc([N+](=O)[O-])cc1Cl | inactive |
| CCOP(=S)(OCC)Oc1ccc([N+](=O)[O-])cc1 | inactive |
| CC1(C(=O)Nc2ccc(O)c(Cl)c2Cl)CCCCC1 | inactive |
| CSc1nnc(C(C)(C)C)c(=O)n1N | inactive |
| CNC(=O)ON=C(C)SC | inactive |
| N#CSCSC#N | inactive |
| S=C1NCCN1 | inactive |
| O=c1ccc(=O)[nH][nH]1 | inactive |
| CCC(CC)Nc1c([N+](=O)[O-])cc(C)c(C)c1[N+](=O)[O-] | inactive |
| CCOC(=O)COc1cc(-c2nn(C)c(OC(F)F)c2Cl)c(F)cc1Cl | inactive |
| O=C(O)c1cc(Oc2ccc(C(F)(F)F)cc2Cl)ccc1[N+](=O)[O-] | inactive |

| SMILES | outcome |
| --- | --- |
| CC(Oc1cccc(Cl)c1)C(=O)O (stereo not given) | inactive |
| CCOP(=S)(OCC)SCCSCC | inactive |
| CC1=NNC(=O)N(/N=C/c2cccnc2)C1 | inactive |
| C#CCC1=C(C)C(OC(=O)C2C(C=C(C)C)C2(C)C)CC1=O (stereo not given) | inactive |
| Cc1cc(C2CC2)nc(Nc2ccccc2)n1 | inactive |
| CCCCOC(=O)[C@@H](C)Oc1ccc(Oc2ccc(C#N)cc2F)cc1 | inactive |
| CC(C)=CC1C(C(=O)OCN2C(=O)C3=C(CCCC3)C2=O)C1(C)C (stereo not given) | inactive |
| CCCCSP(=O)(SCCCC)SCCCC | inactive |
| CC[C@H](C)[C@H]1O[C@]2(C=C[C@@H]1C)C[C@@H]1C[C@@H](C/C=C(\C)[C@@H](O[C@H]3C[C@H](OC)[C@@H](O[C@H]4C[C@H](OC)[C@@H](NC)[C@H](C)O4)[C@H](C)O3)[C@@H](C)/C=C/C=C3\CO[C@@H]4[C@H](O)C(C)=C[C@@H](C(=O)O1)[C@]34O)O2 | inactive |
| CNc1cnn(-c2cccc(C(F)(F)F)c2)c(=O)c1Cl | inactive |
| CCOP(=S)(OCC)OC(Cl)C(Cl)(Cl)Cl (stereo not given) | inactive |
| C#CC(C)(C)NC(=O)c1cc(Cl)cc(Cl)c1 | inactive |
| CN(C)[C@@H]1C(=O)C(C(N)=O)=C(O)[C@@]2(O)C(=O)C3=C(O)c4c(O)cccc4[C@@](C)(O)[C@H]3[C@H](O)[C@@H]12 | inactive |
| COP(=O)(OC)C(O)C(Cl)(Cl)Cl (stereo not given) | inactive |
| COc1ccc(C(=CC(=O)N2CCOCC2)c2ccc(Cl)cc2)cc1OC | inactive |
| CCOP(=O)(OCC)Oc1cc(C)nc(C(C)C)n1 | inactive |
| Nc1nc(N)nc(NC2CC2)n1 | inactive |
| CC(C1CC1)C(O)(Cn1cncn1)c1ccc(Cl)cc1 (stereo not given) | inactive |
| CNC(=O)Oc1cccc2c1OC(C)(C)O2 | inactive |
| CCCCOC(=O)c1ccccc1C(=O)O | inactive |
